16 molecules from PubChem BioAssay (NCATS) can be followed below.

Results filed as inconclusive are left out. Entries that show only a call come without a potency. Activity calls are given as the source filed them. The call rests on the fitted dose curve; in most records, active means well fitted curve in the direction sought with a large enough effect; inconclusive means small, poorly fitted or top-dose-only effect, or another doubt; inactive means no such curve, though single readings can be large; an effect the other way counts as inactive or inconclusive.
Potency means the concentration at half of the fitted maximal effect.

The nature of one assay: qHTS of pediatric cancer cell lines to identify multiple opportunities for drug repurposing: Confirmatory screen for RD cells (AID 1347124).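 Further: cells exposed to compound for 48 h before viability readout; nearly all actives have a fitted effect of over 65% in size.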 The conditions noted are these: RD rhabdomyosarcoma cell viability; series mostly up to 45.9 µM. In a few lines: (§1)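 Cells (500-1,000/well) in growth media were settled 5 h at 37 degrees C, then given compounds for 48 h. Viability was read as CellTiter-Glo luminescence. Primary runs used MIPE at 11 points (0.78 nM-46 µM) and NPC at 8 points (0.59 nM-46 µM); follow-ups used 11 points.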
In the case of `FC(F)(F)c1ccc(C=Cc2nc(COc3ccc(CCCCn4ccnn4)cc3)co2)cc1`, the Potency is 1850 nM (active).

Consider `CN1CCN(c2ncc(-c3cc(Cl)cc(Cl)c3Cl)c(N)n2)CC1`, for which the Potency result was “inactive”.

`N#CC(=C1Nc2ccccc2S1)c1ccnc(OCc2ccc(CN3CCOCC3)cc2)n1`: the Potency entry is “inactive”.

In the case of `O=C1NC(=O)C(c2cnc3ccccn23)=C1c1cn2c3c(cccc13)CN(C(=O)N1CCOCC1)CC2`, the Potency entry was “inactive”.

As to `Cc1ccc2c(c1)C(=O)[C@]1(O)CCN(c3ccccc3)C1=N2`, the Potency result is “inactive”.

Regarding `CN(C)CCN(C)C(=O)c1ccc(NC(=O)Nc2ccc(-c3nc(N4CCOCC4)c4ccn(CC(F)(F)F)c4n3)cc2)cc1`, the Potency is 928 nM (active).

On to `COc1cc2ncnc(Nc3cc(Br)c(O)c(Br)c3)c2cc1OC`, for which the Potency result was “inactive”.

In the case of `COc1cc2c(cc1Cc1cccc(Cl)c1F)c(=O)c(C(=O)O)cn2[C@H](CO)C(C)C`, the Potency entry is “inactive”.

Turning to `CC1(COc2ccc3c(c2)ncn3-c2ccc3cccc(N4CCC(N)CC4)c3n2)COC1`, the Potency entry was “inactive”.

Another assay in a line: qHTS of pediatric cancer cell lines to identify multiple opportunities for drug repurposing: Confirmatory screen for Rh18 cells (AID 1347125). Further: nearly all actives have a fitted effect of over 55% in size. The conditions noted are these: Rh18 rhabdomyosarcoma cells, viability; series mostly up to 45.9 µM. In a few lines:
as §1
Consider `CN1N=C(N)c2cn([C@@H]3O[C@H](COP(=O)(O)O)[C@@H](O)[C@@H]3O)c3ncnc1c23`, for which the Potency was 329 nM (active).

`FC(F)(F)c1ccc(C=Cc2nc(COc3ccc(CCCCn4ccnn4)cc3)co2)cc1`: the Potency result was “inactive”.

Take `Nc1[nH]nc2nnc(-c3c(-c4ccccc4)nn4ccccc34)cc12`: the Potency is 20800 nM (active).

With `N#CC(=C1Nc2ccccc2S1)c1ccnc(OCc2ccc(CN3CCOCC3)cc2)n1`, the Potency result was “inactive”.

With `O=C1NC(=O)C(c2cnc3ccccn23)=C1c1cn2c3c(cccc13)CN(C(=O)N1CCOCC1)CC2`, the Potency result is “inactive”.

Take `CC(C)C[C@H](NC(=O)c1cc2ccccc2s1)C(=O)N1CCN(C(=O)[C@H](CO)NS(=O)(=O)c2ccc(Cl)cc2Cl)CC1`: the Potency result was “inactive”.

`CN(C)CCN(C)C(=O)c1ccc(NC(=O)Nc2ccc(-c3nc(N4CCOCC4)c4ccn(CC(F)(F)F)c4n3)cc2)cc1`: the Potency was 3290 nM (active).

As to `CNC(=O)[C@H](CC1=CN=C2C=CCC=C12)NC(=O)[C@@H](CC(=O)NO)CC(C)C`, the Potency was 1470 nM (active).

With `COc1cc2ncnc(Nc3cc(Br)c(O)c(Br)c3)c2cc1OC`, the Potency result is “inactive”.

In the case of `COc1cc2c(cc1Cc1cccc(Cl)c1F)c(=O)c(C(=O)O)cn2[C@H](CO)C(C)C`, the Potency result was “inactive”.

For `CC1(COc2ccc3c(c2)ncn3-c2ccc3cccc(N4CCC(N)CC4)c3n2)COC1`, the Potency entry is “inactive”.

Another assay in a line: qHTS of pediatric cancer cell lines to identify multiple opportunities for drug repurposing: Confirmatory screen for Rh30 cells (AID 1347126). Further: nearly all actives have a fitted effect of over 55% in size. The conditions noted are these: Rh30 rhabdomyosarcoma cell viability; series mostly up to 45.9 µM. In a few lines: as §1
In general terms: qHTS replaces the single test concentration by a dilution series.
Turning to `CC(C)CN(C[C@@H](O)[C@H](Cc1ccccc1)NC(=O)O[C@H]1CO[C@H]2OCC[C@H]21)S(=O)(=O)c1ccc(N)cc1`, the Potency entry was “inactive”.

For `N#CC(=C1Nc2ccccc2S1)c1ccnc(OCc2ccc(CN3CCOCC3)cc2)n1`, the Potency result is “inactive”.

In the case of `O=C1NC(=O)C(c2cnc3ccccn23)=C1c1cn2c3c(cccc13)CN(C(=O)N1CCOCC1)CC2`, the Potency result is “inactive”.

For `CN(C)CCN(C)C(=O)c1ccc(NC(=O)Nc2ccc(-c3nc(N4CCOCC4)c4ccn(CC(F)(F)F)c4n3)cc2)cc1`, the Potency was 369 nM (active).

Turning to `CNC(=O)[C@H](CC1=CN=C2C=CCC=C12)NC(=O)[C@@H](CC(=O)NO)CC(C)C`, the Potency was 1470 nM (active).

The nature of the next assay: qHTS of pediatric cancer cell lines to identify multiple opportunities for drug repurposing: Confirmatory screen for Saos-2 cells (AID 1347127). Further: nearly all actives have a fitted effect of over 60% in size. The conditions noted are these: Saos-2 osteosarcoma cell viability; series mostly up to 45.9 µM. In a few lines:
as §1
On to `CN1N=C(N)c2cn([C@@H]3O[C@H](COP(=O)(O)O)[C@@H](O)[C@@H]3O)c3ncnc1c23`, for which the Potency is 1850 nM (active).

In the case of `CN1CCN(c2ncc(-c3cc(Cl)cc(Cl)c3Cl)c(N)n2)CC1`, the Potency result was “inactive”.

`CC(C)CN(C[C@@H](O)[C@H](Cc1ccccc1)NC(=O)O[C@H]1CO[C@H]2OCC[C@H]21)S(=O)(=O)c1ccc(N)cc1`: the Potency entry was “inactive”.

As to `O=C1NC(=O)C(c2cnc3ccccn23)=C1c1cn2c3c(cccc13)CN(C(=O)N1CCOCC1)CC2`, the Potency entry is “inactive”.

In the case of `COc1cc2ncnc(Nc3cc(Br)c(O)c(Br)c3)c2cc1OC`, the Potency result is “inactive”.

As for `O=c1[nH]nc(OCCCc2ccc(Cl)cc2)c(NCc2cccnc2)c1Br`, the Potency result is “inactive”.

In the case of `CC1(COc2ccc3c(c2)ncn3-c2ccc3cccc(N4CCC(N)CC4)c3n2)COC1`, the Potency entry is “inactive”.

A short description of the next assay: qHTS of pediatric cancer cell lines to identify multiple opportunities for drug repurposing: Confirmatory screen for OHS-50 cells (AID 1347128).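 Further: compound exposure lasted 48 h at 37 degrees C; nearly all actives have a fitted effect of over 55% in size.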 Conditions: OHS-50 osteosarcoma cells viability; series mostly up to 45.9 µM. In a few lines:
as §1
Turning to `CN1N=C(N)c2cn([C@@H]3O[C@H](COP(=O)(O)O)[C@@H](O)[C@@H]3O)c3ncnc1c23`, the Potency was 1170 nM (active).

In the case of `FC(F)(F)c1ccc(C=Cc2nc(COc3ccc(CCCCn4ccnn4)cc3)co2)cc1`, the Potency entry is “inactive”.

With `CN1CCN(c2ncc(-c3cc(Cl)cc(Cl)c3Cl)c(N)n2)CC1`, the Potency result is “inactive”.

With `CC(C)CN(C[C@@H](O)[C@H](Cc1ccccc1)NC(=O)O[C@H]1CO[C@H]2OCC[C@H]21)S(=O)(=O)c1ccc(N)cc1`, the Potency result is “inactive”.

Regarding `O=C1NC(=O)C(c2cnc3ccccn23)=C1c1cn2c3c(cccc13)CN(C(=O)N1CCOCC1)CC2`, the Potency was 10400 nM (active).

For the molecule `Cc1ccc2c(c1)C(=O)[C@]1(O)CCN(c3ccccc3)C1=N2`, the Potency entry is “inactive”.

As to `COc1cc2ncnc(Nc3cc(Br)c(O)c(Br)c3)c2cc1OC`, the Potency entry is “inactive”.

The next assay in a line: qHTS of pediatric cancer cell lines to identify multiple opportunities for drug repurposing: Confirmatory screen for SK-N-SH cells (AID 1347129).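 Further: cells exposed to compound for 48 h before viability read; nearly all actives have a fitted effect of over 60% in size.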 Conditions: SK-N-SH neuroblastoma cell viability; series mostly up to 46.1 µM. In a few lines:
as §1
On to `CN1N=C(N)c2cn([C@@H]3O[C@H](COP(=O)(O)O)[C@@H](O)[C@@H]3O)c3ncnc1c23`, for which the Potency was 1050 nM (active).

Regarding `FC(F)(F)c1ccc(C=Cc2nc(COc3ccc(CCCCn4ccnn4)cc3)co2)cc1`, the Potency entry is “inactive”.

Take `Nc1[nH]nc2nnc(-c3c(-c4ccccc4)nn4ccccc34)cc12`: the Potency entry was “inactive”.

Regarding `CN1CCN(c2ncc(-c3cc(Cl)cc(Cl)c3Cl)c(N)n2)CC1`, the Potency was 20900 nM (active).

Take `N#CC(=C1Nc2ccccc2S1)c1ccnc(OCc2ccc(CN3CCOCC3)cc2)n1`: the Potency entry was “inactive”.

`COc1cc2c(cc1OC)[C@@H]1Cc3ccc(OC)c(OC)c3CN1CC2`: the Potency result was “inactive”.

Regarding `Cc1ccc2c(c1)C(=O)[C@]1(O)CCN(c3ccccc3)C1=N2`, the Potency entry is “inactive”.

Consider `CN(C)CCN(C)C(=O)c1ccc(NC(=O)Nc2ccc(-c3nc(N4CCOCC4)c4ccn(CC(F)(F)F)c4n3)cc2)cc1`, for which the Potency was 4690 nM (active).

Regarding `CNC(=O)[C@H](CC1=CN=C2C=CCC=C12)NC(=O)[C@@H](CC(=O)NO)CC(C)C`, the Potency result is “inactive”.

Regarding `CC1(COc2ccc3c(c2)ncn3-c2ccc3cccc(N4CCC(N)CC4)c3n2)COC1`, the Potency was 10500 nM (active).
